Rows were chosen to be rich in hits. Some 6.8% of all compounds tested hit in one or more screens of this group.
C diff growth = inhibitors of Clostridium difficile growth. AID 1259249. growth activity, negative = inhibition, % at 16 µg/mL (by protocol). Clostridium difficile clinical isolate growth, OD600, 24 h; hits give low values. 0.25% of 86,000 active;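 active = mean growth activity at or below -80% and every replicate also at or below -80%; inconclusive = mean at or below -80% but some replicate above -80%; inactive = mean growth activity above -80%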
T cruzi growth-1 = inhibitors of T. cruzi proliferation | 5.9% of 77,000 active | T. cruzi beta-gal in NIH3T3, GalScreen luminescence, 90 h | inhibition, % at 8.34 µM;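 active = mean inhibition above about 93%, with at least 55% of replicates each passing it, limit read from the data, passing the limit was not always enough; inconclusive = only one of those two conditions holds; inactive = neither condition holds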
Pf Dd2 growth = P. falciparum Dd2 growth inhibition; 2.3% of 94,000 active; SYBR Green, 72 h; hits give low values; activity change, % at 10 µM; in the data active = activity change below about -80%; inconclusive = no clear call, values can overlap the other calls
T cruzi growth-2 = Trypanosoma cruzi proliferation inhibition | T. cruzi beta-gal in NIH3T3, GalScreen luminescence, 90 h | 72% of 5,600 active | AID 651739 | inhibition, % at 8.35 µM | shares compounds with T cruzi growth-1;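 active = mean replicate inhibition above about 95% and at least 55% of replicates individually reaching it, limit read from the data; inconclusive = only one of the two criteria is met; inactive = neither criterion is met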
T cruzi growth-3 = inhibitors of T. cruzi proliferation. shares compounds with T cruzi growth-1. T. cruzi beta-gal in NIH3T3, GalScreen luminescence, 90 h. inhibition, % at 2.09 µM. 21% of 5,600 active;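 active = mean inhibition above about 95%, with at least 55% of replicates also reaching it, limit read from the data; inconclusive = meets just one of the two conditions; inactive = meets neither condition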
3T3 cytotox = cytotoxicity in mouse NIH/3T3 fibroblasts; shares compounds with T cruzi growth-1; NIH/3T3 viability, CellTiter-Glo ATP luminescence, 90 h; cytotoxicity (signal decrease), % at 8.35 µM; 14% of 5,600 active; AID 651742;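 active = mean signal decrease across replicates above about 35% based on untreated-well scatter, with enough replicates individually passing, limit read from the data; inconclusive = no rule stated though some were filed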
NIH3T3 tox 2 = NIH/3T3 (mouse) viability loss | NIH/3T3 viability, CellTiter-Glo ATP luminescence, 90 h | 56% of 5,600 active | inhibition, % at 24.9 µM | shares compounds with T cruzi growth-1;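 active = mean loss of cell viability signal at or above a set limit, and enough replicates individually reaching it; inconclusive = meets only the mean limit or only the replicate share; inactive = meets neither condition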
Numbers stand for hits.

How did C[C@@H]1CCCCO[C@@H](CN(C)C(=O)Nc2ccc3c(c2)OCO3)[C@H](C)CN([C@H](C)CO)C(=O)c2cc(NS(=O)(=O)c3ccccc3)ccc2O1 do in these assays?
C diff growth: inactive; T cruzi growth-1: inactive; Pf Dd2 growth: inactive

How did C/C=C/c1ccc2c(c1)O[C@@H](CN(C)Cc1ccccc1F)[C@@H](C)CN([C@H](C)CO)S2(=O)=O do in these assays?
C diff growth: inactive; T cruzi growth-1: 118.6; Pf Dd2 growth: inactive; T cruzi growth-2: 104.8; T cruzi growth-3: inactive; 3T3 cytotox: inactive; NIH3T3 tox 2: 105.2

What do the screens show for `CC(C)NC(=O)N1CCCCN2[C@H](C1)[C@@H](c1ccc(C#Cc3ccccc3F)cc1)[C@@H]2CO`?
C diff growth: inactive; T cruzi growth-1: inactive; Pf Dd2 growth: inactive

What do the screens show for `C[C@@H]1CN([C@@H](C)CO)C(=O)c2cc(C3=CCCC3)cnc2O[C@@H]1CN(C)Cc1ccccc1F`?
C diff growth: inactive; Pf Dd2 growth: inactive

How did C[C@@H]1CN([C@H](C)CO)C(=O)c2cc(NS(=O)(=O)c3cccs3)ccc2O[C@@H]1CN(C)S(=O)(=O)c1ccccc1 do in these assays?
C diff growth: inactive; T cruzi growth-1: inactive; Pf Dd2 growth: inactive

How did C[C@H]1CN([C@@H](C)CO)C(=O)c2cccc(NC(=O)C3CC3)c2O[C@@H]1CN(C)Cc1ccc2c(c1)OCO2 do in these assays?
C diff growth: inactive; T cruzi growth-1: inactive; Pf Dd2 growth: inactive

Results for COc1ccc2c3c(n(C)c2c1)[C@H](CO)N(C(=O)Nc1ccccc1F)CC31CN(C)C1 ?
C diff growth: inactive; Pf Dd2 growth: inactive

How did COc1cccc(C#Cc2cnc3c(c2)C(=O)N([C@H](C)CO)C[C@@H](C)[C@@H](CN(C)C)O3)c1 do in these assays?
C diff growth: inactive; T cruzi growth-1: inactive; Pf Dd2 growth: inactive

How did C[C@H](CO)N1C[C@H](C)[C@H](CN(C)C(=O)Nc2ccc(F)cc2)OCCCC[C@H](C)Oc2ccc(NC(=O)Nc3ccc(C(F)(F)F)cc3)cc2C1=O do in these assays?
C diff growth: inactive; T cruzi growth-1: 97.9; Pf Dd2 growth: inactive; T cruzi growth-2: inactive; T cruzi growth-3: 108.9; 3T3 cytotox: inactive; NIH3T3 tox 2: inactive

How did C/C=C/c1ccc2c(c1)O[C@@H](CN(C)C)[C@@H](C)CN([C@H](C)CO)S2(=O)=O do in these assays?
C diff growth: inactive; Pf Dd2 growth: inactive

How did COc1ccc(S(=O)(=O)Nc2ccc3c(c2)C(=O)N([C@H](C)CO)C[C@H](C)[C@H](CN(C)Cc2ccc(-c4ccccc4)cc2)O3)cc1 do in these assays?
C diff growth: inactive; T cruzi growth-1: inactive; Pf Dd2 growth: inactive

Results for COc1ccc(S(=O)(=O)N(C)C[C@@H]2OCCCC[C@@H](C)Oc3ccc(NC(=O)Nc4ccc(F)cc4)cc3C(=O)N([C@@H](C)CO)C[C@H]2C)cc1 ?
C diff growth: inactive; T cruzi growth-1: 111; Pf Dd2 growth: inactive; T cruzi growth-2: 107; T cruzi growth-3: inactive; 3T3 cytotox: inactive; NIH3T3 tox 2: inactive

How did C[C@@H]1CN([C@H](C)CO)C(=O)c2cc(NC(=O)c3ccncc3)ccc2O[C@@H](C)CCCCO[C@H]1CN(C)Cc1ccc(C(F)(F)F)cc1 do in these assays?
C diff growth: inactive; T cruzi growth-1: inactive; Pf Dd2 growth: inactive

What do the screens show for `CNC[C@@H]1Oc2ncc(C#CCC(C)C)cc2C(=O)N([C@H](C)CO)C[C@@H]1C`?
C diff growth: inactive; Pf Dd2 growth: inactive

What do the screens show for `O=S(=O)(c1ccc(F)cc1)N1CCCCN2[C@H](C1)[C@H](c1ccc(-c3ccccc3F)cc1)[C@@H]2CO`?
C diff growth: inactive; T cruzi growth-1: 108.1; Pf Dd2 growth: inactive; T cruzi growth-2: 104.7; T cruzi growth-3: 105.0; 3T3 cytotox: inactive; NIH3T3 tox 2: 101.7

What do the screens show for `CC(C)NC(=O)N[C@H]1C=C[C@@H](CC(=O)N2CCCCC2)O[C@H]1CO`?
T cruzi growth-1: inactive; Pf Dd2 growth: inactive

What do the screens show for `COCC(=O)N1C[C@@H]2[C@H](c3ccccc31)[C@@H](CO)N2Cc1ccccc1F`?
C diff growth: inactive; T cruzi growth-1: inactive; Pf Dd2 growth: inactive

Screens as filed in PubChem BioAssay.
